Compounds with a hit are over-represented: about 2.4% of the library has one in this group of screens.
D2 antag: D2 dopamine receptor (human) antagonism | P14416 | HEK293 TREx D2 cells, calcium flux, dopamine EC80 | inhibition, % at 10 µM | hit rate 2% among 340,000 | AID 485344; in the data active = inhibition above about 30%; inactive = below that, where a call was filed; note: 0% is about no effect
Target sequence (P14416 whole entry, looked up): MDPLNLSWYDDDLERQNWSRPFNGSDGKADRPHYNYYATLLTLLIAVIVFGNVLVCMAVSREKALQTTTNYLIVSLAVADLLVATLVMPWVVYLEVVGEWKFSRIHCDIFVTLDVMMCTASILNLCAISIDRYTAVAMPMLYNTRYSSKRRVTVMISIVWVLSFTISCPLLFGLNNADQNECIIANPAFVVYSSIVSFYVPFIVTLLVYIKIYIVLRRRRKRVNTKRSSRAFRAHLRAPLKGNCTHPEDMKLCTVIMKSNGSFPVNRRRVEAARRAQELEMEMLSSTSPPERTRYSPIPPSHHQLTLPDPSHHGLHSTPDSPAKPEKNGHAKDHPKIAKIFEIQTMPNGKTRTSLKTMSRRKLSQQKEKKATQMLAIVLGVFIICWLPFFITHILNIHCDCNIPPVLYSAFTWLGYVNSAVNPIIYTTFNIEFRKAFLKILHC
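Compounds are added to dye-loaded, induced HEK293 T-REx cells coupled to calcium release via D2; after a 3 min kinetic read an EC80 dopamine stimulus is given and fluorescence is recorded for 3 more min.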
D2 ag-1: human D2 receptor agonism in beta-arrestin assay | activation, % (no concentration beside the values) | DiscoveRx PathHunter D2 beta-arrestin, luminescence, 90 min; 100% = 57 uM dopamine signal | AID 624465 | hit rate 0.084% among 360,000; in the data active = activation above about 40%
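DiscoveRx PathHunter D2 beta-arrestin cells (2,100/well) attached overnight, then compound-stimulated 90 min at 37 C in HBSS/10 mM HEPES/0.1% Tween-20 buffer; beta-galactosidase complementation read by luminescence after 1 h at ambient temperature. Dopamine 57 uM final (EC100) as control.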
D2 ag-2: activates the human D2 dopamine receptor; HEK293 T-REx D2 cells, calcium flux agonist mode; activation, % at 2 µM; hit rate 0.53% among 340,000; AID 485358;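 active = activation over 3 SD above normal in the single-dose calcium agonist read, cut at about 30% in these data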; note: 0% is about no effect
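HEK293 Trex D2 cells, tetracycline-induced, o/n 30 C 5% CO2; no-wash Ca dye, RT 30–90 min; 10-cycle baseline, 23 nl cpd added, kinetic Ca read 180 s; agonist hits = positive Ca response.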
D2 PAM-1: D2 dopamine receptor (human) potentiation | P14416 | HEK293 T-REx D2, calcium flux, EC20 dopamine potentiation | potentiation, % at 10 µM | hit rate 0.34% among 340,000;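 active = potentiation over 3 SD above the plate norm, cut at about 30% in these data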; note: 0% is about no effect
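Calcium flux readout, no-wash dye, 1 read/s. Inducible HEK293 Trex D2 line, overnight 30 C. Compound alone 180 s (agonist flags), then EC20 dopamine, another 180 s to score potentiation.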
D2 PAM-2: potentiates the human D2 dopamine receptor allosterically | P14416 | DiscoveRx D2 beta-arrestin cells, luminescence, 90 min; 100% = 57 uM dopamine signal | potentiation, % (test concentration not listed) | hit rate 0.23% among 360,000 | AID 624464; in the data active = potentiation above about 50%
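PathHunter beta-arrestin assay in DiscoveRx D2 cells. Compounds were added with an EC20 of dopamine (50 nM final) for 90 min at 37 deg C. Luminescence was read 1 h after detection reagent, with 57 uM dopamine as the EC100 control.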
* marks the source's active call; other numbers are inactive results; ? = inconclusive; nt = no result shown.

SMILES | D2 antag | D2 ag-1 | D2 ag-2 | D2 PAM-1 | D2 PAM-2
COc1ccc(C(OCC(O)CN(C)C2CCCCC2)c2ccc(OC)cc2)cc1 (stereo unspecified) | 24.4 | -3.6 | 0.2 | -2.6 | -13.3
COc1ccc(-c2noc(N(c3ccc(F)c(Cl)c3)c3nc(-c4ccc(OC)c(OC)c4)no3)n2)cc1OC | nt | nt | 0.5 | -0.1 | nt
FC(F)(F)c1cccc(N2CCN(Cc3nnc(-c4ccc5c(c4)OCO5)o3)CC2)c1 | nt | nt | -0.2 | -16.3 | nt
CCC1(C)SC(NC(C)=O)=NN1C(C)=O (stereo unspecified) | 0.3 | -2.2 | 3.6 | 7.7 | -5.7
Cc1ccc(/C=N/NC(=O)Cn2nnc(N)n2)cc1 | 41.0* | 1.1 | -0.1 | -4.1 | -11.2
N/C(Cc1ccc([N+](=O)[O-])cc1)=N\OC(=O)c1ccco1 | nt | 52.7* | nt | nt | 21.0
Cc1ccc(S(=O)(=O)CCN2CCN(c3ccccn3)CC2)cc1 | -0.7 | 1.0 | 6.2 | -6.3 | -12.4
CCC(C)NC(=O)Cn1ncc2c(C)n(Cc3ccc(F)cc3)c(C)c2c1=O (stereo unspecified) | nt | nt | nt | -0.1 | nt
CC(=O)N1c2ccc(S(=O)(=O)N3CCCC3C(=O)Nc3ccc(C)cc3)cc2CC1C (stereo unspecified) | 36.7* | 14.1 | -0.4 | 4.8 | -2.2
Cc1c(Cl)c(C(=O)NNC(=S)NCc2ccco2)nn1C | 34.9* | -0.9 | 0.2 | 1.6 | -0.9
CCOC1OC(=O)C(Cl)=C1Nc1ccc(C)cc1 (stereo unspecified) | 2.5 | -1.7 | -1.4 | -0.5 | -7.4
Cc1cccc(NC(=S)NNC(=O)CCn2cc(C)cn2)c1 | -7.1 | -2.5 | -0.1 | 45.3* | -24.8
COc1ccc(-n2nc(C(=O)N(C)C)nc2-c2ccccc2)cc1 | 31.2* | 9.0 | 0.0 | 9.3 | 0.3
CC(C)(C)C(=O)N1CCc2cc(-c3csc(N)n3)ccc21 | -8.7 | 10.0 | -0.1 | 33.4* | -13.6
c1csc(C2=Nn3c(nnc3-c3ccncc3)SC2)c1 | 20.5 | -1.7 | 0.8 | 31.6* | 19.6
O=[N+]([O-])c1cccc(NC(=S)NCCc2ccccc2)c1 | 79.7* | -6.5 | -1.1 | 6.9 | -31.9
O=C(COc1ccc2ccccc2c1)NNC(=O)Cc1ccccc1 | -12.3 | -0.6 | -0.2 | 0.6 | -6.0
COc1ccc(S(=O)(=O)Cc2ccc(C(=O)N3CCN(Cc4ccccc4)CC3)o2)cc1 | -0.2 | 1.4 | 2.9 | 5.6 | -3.5
CC(C)c1ccc(Nc2c(-c3ccc(N(C)C)cc3)nc3cnccn23)cc1 | nt | nt | -0.1 | -6.7 | nt
COc1cc(OC)c(-c2c3cc(O)c(=O)cc-3oc3cc(O)c(O)cc23)cc1OC | -95.9 | -14.3 | 148.0* | -13.9 | -38.6
CCOC(=O)C1CCCN(C(=O)c2cn(CC)c3ccc(S(=O)(=O)N(C)C)cc3c2=O)C1 (stereo unspecified) | 35.1* | -2.5 | 1.8 | -1.6 | 0.3
COCCn1c(CCC(=O)Nc2ccc(OC)c(OC)c2)nc2cccnc21 | nt | nt | -0.6 | 1.3 | nt
Cc1ccc(C)c(N2CCN(CCCNC(=O)Cn3c(=O)c4cccn4c4cccnc43)CC2)c1 | 62.7* | -0.1 | -0.4 | -21.9 | -36.0
C/C(=N\NC(=O)C1(C)CC1(Br)Br)c1cccc(NC(=O)C2CCC2)c1 (stereo unspecified) | 30.2* | -4.5 | -0.8 | -1.4 | 2.4
CCOc1cccc(CNc2ccc(O)cc2)c1OCc1ccc(Cl)cc1 | -14.9 | ? | 0.0 | -6.7 | 90.7*

Bioassay records as filed in PubChem.
